Results published in PubChem BioAssay (NCATS).
Inconclusive results are not listed. Active and inactive are the calls of the source. The call rests on the fitted dose curve; in most records, active means well fitted inhibition curve with a large enough effect; inconclusive means small, poorly fitted or top-dose-only effect; inactive means flat fitted curve, though single readings scatter.

What was measured:
Assay in all cases: qHTS profiling for inhibitors of Plasmodium falciparum proliferation (AID 504749); further: nearly all actives have a fitted effect of over 60% in size
Conditions in all cases: P. falciparum in erythrocytes, SYBR Green DNA, 72 h; series mostly up to 28.7 µM
ECU = test system: ECU
Outline: (§1)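 Fluorescence of SYBR Green-bound parasite DNA, read at 485/535 nm, served as the growth measure. Infected erythrocytes were cultured with compound 72 h; artemisinin (0.29 uM) and DMSO wells defined the normalization range.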

FAB9 = test system: FAB9
Outline: as §1

HB3 = test system: HB3
Outline: as §1

ICS = test system: ICS
Outline: as §1

JCK = test system: JCK
Outline: as §1

N140 = test system: N140
Outline: as §1

P93_24 = test system: P93_24
Outline: as §1

P94_40 = test system: P94_40
Outline: as §1

PAD = test system: PAD
Outline: as §1

PC15 = test system: PC15
Outline: as §1

PC26 = test system: PC26
Outline: as §1

PC49 = test system: PC49
Outline: as §1

SC27B = test system: SC27B
Outline: as §1

TAB109 = test system: TAB109
Outline: as §1

TAB113 = test system: TAB113
Outline: as §1

TAB165 = test system: TAB165
Outline: as §1

GB4 = test system: GB4
Outline: as §1

W2 = test system: W2
Outline: as §1

Measured: Potency
Potency means the concentration at half of the fitted maximal effect.

Cc1cccc(C)c1NC(=O)C1CCCCN1C (stereo not given)
not listed: GB4 | W2
inactive: all other assays above

C[C@]12CCC(=O)C[C@@H]1CC[C@@H]1[C@@H]2CC[C@]2(C)C=CC[C@@H]12
not listed: HB3 | ICS | N140 | W2
inactive: all other assays above

OCCOCCOCCO
not listed: PC26 | GB4
inactive: all other assays above

O=c1n(CC2CO2)c(=O)n(CC2CO2)c(=O)n1CC1CO1 (stereo not given)
inactive: ECU | FAB9 | HB3 | JCK | N140 | PC15 | PC26 | PC49 | SC27B | TAB113

Cc1cc(-c2ccc(N=Nc3c(S(=O)(=O)O)cc4cc(S(=O)(=O)O)cc(N)c4c3O)c(C)c2)ccc1N=Nc1c(S(=O)(=O)O)cc2cc(S(=O)(=O)O)cc(N)c2c1O
active: TAB165 12.6 µM
not listed: ICS | N140 | P93_24 | P94_40 | PAD | PC26 | TAB109
inactive: all other assays above

CC1CCC(NC(=O)N(CCCl)N=O)CC1 (stereo not given)
active: W2 10.7 µM
not listed: GB4
inactive: all other assays above

COc1ccc(-c2noc(CC(=O)O)c2-c2ccc(OC)cc2)cc1
not listed: GB4
inactive: all other assays above

CC(=O)[O][Al][O]C(C)=O
not listed: GB4
inactive: all other assays above

CN1C(C(=O)Nc2ccccn2)C(=O)c2sc(Cl)cc2S1(=O)=O (stereo not given)
not listed: ICS | PC26
inactive: all other assays above

CC(C)C1=CC2=CC[C@@H]3[C@](C)(CCC[C@@]3(C)C(=O)O)[C@H]2CC1
not listed: PC26 | GB4
inactive: all other assays above

O.O.O.O.O.O.O.O=S(=O)([O-])[O-].[Co+2]
inactive: P93_24 | P94_40 | PAD | PC15
active: ECU 12.6 µM | FAB9 11.2 µM | GB4 8.49 µM | ICS 5.62 µM | JCK 12.6 µM | N140 12.6 µM | PC49 7.94 µM | SC27B 7.94 µM | TAB109 7.94 µM | TAB113 6.31 µM | TAB165 10 µM | W2 5.36 µM

COc1ccc2c(=O)c(C)c(-c3ccccc3)oc2c1CN(C)C
active: W2 6.75 µM
not listed: ICS | N140 | P93_24 | P94_40
inactive: all other assays above

Oc1ccc(Cl)c2c1CCC2
not listed: ICS
inactive: all other assays above

O=C(CCCN1CCN2CCCC2C1)c1ccc(F)cc1 (stereo not given)
active: N140 10 µM | W2 6.01 µM
not listed: P93_24 | TAB109 | TAB113 | TAB165 | GB4
inactive: all other assays above

CC(C)NCC(O)COc1ccccc1-n1cccc1 (stereo not given)
not listed: ICS | PC15 | TAB109 | GB4 | W2
inactive: all other assays above

CCCc1nc(C(C)(C)O)c(C(=O)OCc2oc(=O)oc2C)n1Cc1ccc(-c2ccccc2-c2nn[nH]n2)cc1
not listed: ICS
inactive: all other assays above

CC1CCCCN1CCCOC(=O)c1ccccc1 (stereo not given)
not listed: GB4 | W2
inactive: all other assays above

C#C[C@]1(O)CC[C@@H]2[C@H]3CCC4=CC(=O)CC[C@H]4[C@H]3C(=C)C[C@@]21CC
not listed: ICS | PC26 | GB4 | W2
inactive: all other assays above

CN(C)CCOc1ccc(/C(=C(/CCCl)c2ccccc2)c2ccccc2)cc1
not listed: PC15 | GB4
inactive: all other assays above

CCCCC/C=C\C/C=C\C/C=C\CCCCC(=O)O
not listed: ICS | TAB113 | GB4
inactive: all other assays above

CCSc1ccc2c(c1)N(CCCN1CCN(C)CC1)c1ccccc1S2
not listed: ICS | SC27B | TAB113 | GB4 | W2
inactive: all other assays above

c1ccc2c(c1)Sc1ccccc1N2CCN1CCCC1
active: ECU 10 µM | GB4 7.57 µM | ICS 3.98 µM | N140 7.94 µM | P93_24 7.08 µM | P94_40 7.94 µM | PAD 7.94 µM | PC15 11.2 µM | PC26 12 µM | SC27B 8.91 µM | TAB109 8.91 µM | TAB113 5.01 µM | TAB165 7.08 µM | W2 1.69 µM
inactive: FAB9 | JCK

O=[N+]([O-])c1c(Cl)cccc1-c1c[nH]cc1Cl
not listed: ICS | P94_40 | W2
inactive: all other assays above

CN(C)c1ccc(C(=C2C=CC(=[N+](C)C)C=C2)c2c(O)c(S(=O)(=O)[O-])cc3cc(S(=O)(=O)O)ccc23)cc1
not listed: GB4
inactive: all other assays above

CCCCCCCCCCCCCCCCCCCCCC(=O)Nc1ccn([C@@H]2O[C@H](CO)[C@@H](O)[C@@H]2O)c(=O)n1
not listed: ICS | GB4 | W2
inactive: all other assays above

CC/C=C\C/C=C\C/C=C\CCCCCCCC(=O)O
not listed: ICS | PAD | PC26 | TAB165
inactive: all other assays above

CS(=O)(=O)c1ccc([C@@H](O)[C@@H](COC(=O)CN)NC(=O)C(Cl)Cl)cc1
active: TAB109 8.91 µM
not listed: ICS | P93_24 | P94_40 | TAB165 | GB4 | W2
inactive: all other assays above

C[C@H](CCCC(C)(C)O)[C@H]1CC[C@H]2[C@@H]3CC=C4C[C@@H](O)CC[C@]4(C)[C@H]3CC[C@]12C
active: ICS 12.6 µM
not listed: HB3 | P94_40
inactive: all other assays above

CCN(CC)CCOc1ccccc1OC
not listed: GB4 | W2
inactive: all other assays above
